# According to PubChem BioAssay (NCI):
# Several values for one entry are separate records, joined by “and”; a condition that tells them apart may be missing. Identical values can stand only once. About 83,000 compounds went through this panel and 20% of them were active in at least one assay; those are over-represented in the sample as a whole.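 Testing used 96-well plates and a 48-hour single-concentration exposure. Example: -40 means 40% of the starting cells died.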 Unmarked numbers belong to inactive results. Activity calls are given as the source filed them. Rule for the calls: active = growth percent below 10; inactive = the rest.
# Test system: MDA-MB-468 breast
# Test: NCI-60 one-dose screen, 48 h (100 = growth as untreated, 0 = no growth, -100 = all killed)
# Conditions: 10 µM unless noted
row,SMILES,growth
1,O=C(CSc1nc2ccccc2[nH]1)Nc1ccc(-c2nc3ccccc3s2)c(Cl)c1,26.5%
2,CC1=NN2C(=NC3=C(CCC/C3=C\c3ccc(Cl)cc3)C2c2ccc(Cl)cc2)S1 (stereo not given),95.6%
3,c1cc2[nH]ncc2cc1-c1nc2ccc3[nH]ncc3c2c2c1CCC2,3.92% (active)
4,CC(=O)c1cccc(NS(=O)(=O)c2ccc(C)cc2)c1,77.3%
5,Oc1c(Cl)cc(Cl)cc1CNc1nccnn1,109%
6,COc1ccc(/C=C/C(=O)c2cccc(OCCCCOc3cccc(C(=O)/C=C/c4ccc(OC)c(OC)c4)c3)c2)cc1OC,23.1%
7,CN(C)c1ccc(C(Cc2ccc3ccccc3n2)Cc2ccc3ccccc3n2)cc1,32.6% and 77%
8,O=[N+]([O-])c1ccc(NS(=O)(=O)c2ccc(Cl)c(Cl)c2)cc1,64.6%
9,O=c1c2cc(F)ccc2sc2c(Nc3cccnc3)nc3ccccc3c12,76.4%
10,Nc1ccc(Nc2ncnc3sc4c(c23)CCN(Cc2ccccc2)C4)cc1,90.4%
11,Cn1c([N+](=O)[O-])cnc1/C=C1\Oc2ccc(Cl)cc2C1=O,7.19% (active)
12,C=C1CC[C@@H]2[C@](C)(COC(C)=O)[C@H](OC(C)=O)CC[C@@]2(C)[C@@H]1CC(Nc1ccc(S(=O)(=O)Nc2cc(C)on2)cc1)C1=CCOC1=O (stereo not given in full),3.23% (active)
13,O=S(=O)(Cc1ccccc1)c1nc2ccccc2s1,76.8%
14,COc1cc(NC(=O)c2cc(O)c(CC=C(C)C)c(O)c2)cc2c1O[C@]1(C)CC[C@@H](O)C(C)(C)[C@H]1C2,30.8%
15,CN1CCN(Cc2ccc(NC(=O)c3cncc(C#Cc4ncc5ccccn45)c3)cc2C(F)(F)F)CC1,36.5%
16,CCOC(=O)c1c(O)cc(-c2ccccc2)cc1-c1sc(N(C)Cc2ccccc2)nc1Cl,111%
17,C=CCn1c(SCC(=O)Nc2ccc(C(=O)/C=C/c3cc(OC)c(OC)c(OC)c3)cc2)nnc1-c1cc(-c2ccc(S(C)(=O)=O)cc2)nc2ccccc12,88.8%
18,CN(Cc1ccccc1)Cc1ccc([N+](=O)[O-])cc1I,93.3%
19,Cc1cc(S(=O)(=O)N(C)C)cc(NCC(=O)NC(=O)NCC(C)C)c1C,104%
20,Oc1ccc(C2OCCO2)c2cccnc12,62.4%

row,SMILES,growth
1,O=C(Nc1cccnc1Nc1ccccc1)c1cn(Cc2cccc(Oc3ccccc3)c2)nn1,69.9%
2,CC1=C(C(=O)OCC2CCN(C(=O)OC(C)(C)C)CC2)[C@H](c2cccc(C#N)c2)C2=C(CC(C)(C)CC2=O)N1,59.9%
3,Cc1cnc2nc(NN)[nH]n12,91%
4,O=[N+]([O-])c1cccc([I+]c2ccccc2)c1,20.2%
5,CCO/C=N/C1=C(C#N)C(c2ccc(Cl)cc2)c2sc3c(CC)cccc3c2O1 (stereo not given),-33.4% (active)
6,N#Cc1c(-c2ccccc2)nc(SCC(=O)N2CCOCC2)[nH]c1=O,108%
7,CCC(C)Nc1ccc(N)cc1 (stereo not given),-30.9% (active)
8,O=C(CSc1nc2ccccc2c(=O)n1-c1ccc(S(=O)(=O)Nc2ccc(Cl)nn2)cc1)Nc1ccc(S(=O)(=O)Nc2ccc(Cl)nn2)cc1,94.9%
9,COCCNC1=C(Cl)C(=O)c2ccccc2C1=O,76.8%
10,COc1cc(/C=N/n2cnc3oc(-c4ccccc4)cc3c2=N)cc(CN2CCOCC2)c1O,83.2%
11,O=C(OCc1ccc2c(Cl)cc(Cl)c(O)c2n1)n1cncn1,14%
12,CCOC(=O)c1ccc2[nH]c(-c3ccccc3)cc(=O)c2c1,105%
13,COc1ccc(-c2cc(-c3cc(-c4ccc(OC)cc4)nc(N)n3)nc(N)n2)cc1,104%
14,O=C(/C=C/c1ccc(F)cc1)c1ccc(NC(=O)N2CCN(c3cc4c(cc3F)c(=O)c(C(=O)O)cn4C3CC3)CC2)cc1,68.3%
15,CC(=O)O[C@@H]1[C@@H](OC(C)=O)[C@H](OC(C)=O)CO[C@H]1Nc1cccc2ccccc12,104%
16,Nc1cc(-c2ccncc2)c[nH]c1=O,117%
17,O=C1CC(=O)N(C(=O)c2nn(-c3ccc(Cl)cc3)cc2O)N1,62.4%
18,Nc1c(C(=O)Nc2ccccc2Cl)sc2nc3c(cc12)C(=O)CCC3,24.9%
19,Cc1c[n+](Cc2ccc3ccccc3c2)cn1Cc1ccc2ccccc2c1,-22.6% (active)
20,C#Cc1cccc(Nc2ncnc3ccc(-c4cncc(NS(C)(=O)=O)c4)cc23)c1,-40.3% (active)
